Experimental data from PubChem BioAssay (NCI).
Compounds without any hit were thinned out: in the full panel of roughly 83,000, 20% have a hit.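 48-hour exposure, single concentration, 96-well plates; percent growth endpoint where 0 means no net growth. Active: below 10.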 Active and inactive are the calls of the source.

What was measured:
Assay in all cases: NCI-60 one-dose screen, 48 h (100 = growth as untreated, 0 = no growth, -100 = all killed)
Details in all cases: 10 µM unless noted
HCT-15 colon = test system: HCT-15 colon
HT29 colon = test system: HT29 colon
SNB-75 CNS = test system: SNB-75 CNS
SNB-19 CNS = test system: SNB-19 CNS
U251 CNS = test system: U251 CNS
PC-3 prostate = test system: PC-3 prostate
SK-MEL-5 melanoma = test system: SK-MEL-5 melanoma
UACC-62 melanoma = test system: UACC-62 melanoma
LOX IMVI melanoma = test system: LOX IMVI melanoma
SK-MEL-28 melanoma = test system: SK-MEL-28 melanoma
SK-MEL-2 melanoma = test system: SK-MEL-2 melanoma
EKVX NSCLC = test system: EKVX NSCLC
SN12C renal = test system: SN12C renal
UO-31 renal = test system: UO-31 renal
TK-10 renal = test system: TK-10 renal
ACHN renal = test system: ACHN renal
CAKI-1 renal = test system: CAKI-1 renal
A498 renal = test system: A498 renal
CCRF-CEM leukemia = test system: CCRF-CEM leukemia
MOLT-4 leukemia = test system: MOLT-4 leukemia

Measured: growth

COC(=O)Cn1c2c(c3c(OC)cccc31)C(=O)c1ccccc1-2
inactive: HCT-15 colon 101% | HT29 colon 95.8% | SNB-75 CNS 90.8% | SNB-19 CNS 90.5% | U251 CNS 89.9% | PC-3 prostate 87.4% | SK-MEL-5 melanoma 102% | UACC-62 melanoma 93.3% | LOX IMVI melanoma 91.8% | SK-MEL-28 melanoma 97.1% | SK-MEL-2 melanoma 109% | EKVX NSCLC 103% | SN12C renal 91.4% | UO-31 renal 82.5% | TK-10 renal 115% | ACHN renal 94.9% | CAKI-1 renal 110% | A498 renal 101% | CCRF-CEM leukemia 81.4% | MOLT-4 leukemia 83.8%

CC/C(=C(/c1ccc(O)cc1)c1ccc(OCCN2CCCCC2)cc1)c1ccc(OC)cc1
active: HT29 colon 4.3% | U251 CNS 8.72% | LOX IMVI melanoma -40%
inactive: HCT-15 colon 20.1% | SNB-75 CNS 74.1% | SNB-19 CNS 94.7% | PC-3 prostate 79.4% | SK-MEL-5 melanoma 88.6% | UACC-62 melanoma 112% | SK-MEL-28 melanoma 60.3% | SK-MEL-2 melanoma 97.4% | EKVX NSCLC 87% | SN12C renal 91.1% | UO-31 renal 70% | TK-10 renal 86.6% | ACHN renal 91.3% | CAKI-1 renal 91.2% | A498 renal 83.2% | CCRF-CEM leukemia 42.1% | MOLT-4 leukemia 23%

Cc1ccc(-c2nc(SCC(=O)N3CCN(c4cc5c(cc4F)c(=O)c(C(=O)O)cn5C4CC4)CC3)nc(Cl)c2C#N)cc1
inactive: HCT-15 colon 99.8% | HT29 colon 103% | SNB-75 CNS 103% | SNB-19 CNS 94.7% | U251 CNS 106% | PC-3 prostate 99.5% | SK-MEL-5 melanoma 101% | UACC-62 melanoma 94.7% | LOX IMVI melanoma 97.2% | SK-MEL-28 melanoma 106% | SK-MEL-2 melanoma 97.8% | EKVX NSCLC 96.1% | SN12C renal 96.3% | UO-31 renal 82.1% | TK-10 renal 104% | ACHN renal 106% | CAKI-1 renal 94.7% | A498 renal 103% | CCRF-CEM leukemia 106% | MOLT-4 leukemia 105%

Fc1cccc(CNc2c3ccccc3nc3ccccc23)c1
inactive: HCT-15 colon 22.9% | HT29 colon 14.3% | SNB-75 CNS 63% | SNB-19 CNS 35.9% | U251 CNS 35.2% | PC-3 prostate 49% | SK-MEL-5 melanoma 60.5% | UACC-62 melanoma 50.3% | LOX IMVI melanoma 12.3% | SK-MEL-28 melanoma 78.5% | SK-MEL-2 melanoma 81.4% | EKVX NSCLC 32% | SN12C renal 32.8% | UO-31 renal 24% | TK-10 renal 64.1% | ACHN renal 17.1% | CAKI-1 renal 27% | CCRF-CEM leukemia 46.3% | MOLT-4 leukemia 14.9%
active: A498 renal -12.6%

CCCC(=O)NC(c1ccc2c(c1)OCO2)c1cc(Cl)c2cccnc2c1O (stereo not given)
active: SNB-75 CNS 6.73% | UO-31 renal -8.37%
inactive: HCT-15 colon 30.9% | HT29 colon 21.2% | SNB-19 CNS 23.7% | U251 CNS 17.3% | PC-3 prostate 34.5% | SK-MEL-5 melanoma 37.5% | UACC-62 melanoma 11% | LOX IMVI melanoma 23.4% | SK-MEL-28 melanoma 46.1% | SK-MEL-2 melanoma 58.7% | EKVX NSCLC 30.1% | SN12C renal 38.1% | TK-10 renal 37.6% | ACHN renal 18.1% | CAKI-1 renal 18.1% | A498 renal 43.6% | CCRF-CEM leukemia 13.2% | MOLT-4 leukemia 16.6%

CCOC(=O)c1cn2ncnc(Oc3ccc(NC(=O)NC4CC4)c(Cl)c3)c2c1C
inactive: HCT-15 colon 81.7% | HT29 colon 95.1% | SNB-75 CNS 83.8% | SNB-19 CNS 89% | U251 CNS 80.7% | PC-3 prostate 89.2% | SK-MEL-5 melanoma 88.7% | UACC-62 melanoma 77.8% | LOX IMVI melanoma 85.4% | SK-MEL-28 melanoma 107% | SK-MEL-2 melanoma 110% | EKVX NSCLC 89.8% | SN12C renal 79.9% | UO-31 renal 65.3% | TK-10 renal 113% | ACHN renal 96.4% | CAKI-1 renal 101% | CCRF-CEM leukemia 89.2% | MOLT-4 leukemia 88.8%
active: A498 renal -0.592%

CCOC(=O)CC1CSC(N/N=C/c2ccc(F)c(Br)c2)=N1 (stereo not given)
inactive: HCT-15 colon 101% | HT29 colon 84.8% | SNB-75 CNS 109% | SNB-19 CNS 110% | U251 CNS 94.7% | PC-3 prostate 103% | SK-MEL-5 melanoma 101% | UACC-62 melanoma 103% | LOX IMVI melanoma 101% | SK-MEL-28 melanoma 107% | SK-MEL-2 melanoma 104% | EKVX NSCLC 104% | SN12C renal 114% | UO-31 renal 82.9% | TK-10 renal 102% | ACHN renal 106% | CAKI-1 renal 95.5% | A498 renal 95.7% | CCRF-CEM leukemia 90% | MOLT-4 leukemia 88.5%

O=C(Nc1cccnc1Nc1ccccc1)c1cn(Cc2cccc(Oc3ccccc3)c2)nn1
inactive: HCT-15 colon 30.5% | HT29 colon 38.2% | SNB-75 CNS 47.6% | SNB-19 CNS 64.5% | U251 CNS 54.4% | PC-3 prostate 49.3% | SK-MEL-5 melanoma 26.6% | UACC-62 melanoma 32.8% | LOX IMVI melanoma 37% | SK-MEL-28 melanoma 55.1% | SK-MEL-2 melanoma 75.6% | EKVX NSCLC 59.8% | SN12C renal 56.7% | UO-31 renal 51.8% | TK-10 renal 82.1% | ACHN renal 76.6% | CAKI-1 renal 69.6% | A498 renal 45.3% | CCRF-CEM leukemia 47.4% | MOLT-4 leukemia 31.1%

C(=C(\C1=NCCN1)n1ccc2ccccc21)/c1ccccc1
inactive: HCT-15 colon 99.6% | HT29 colon 103% | SNB-75 CNS 80.7% | SNB-19 CNS 99.9% | U251 CNS 94.6% | PC-3 prostate 95.5% | SK-MEL-5 melanoma 98.3% | UACC-62 melanoma 93.5% | LOX IMVI melanoma 93.3% | SK-MEL-28 melanoma 106% | SK-MEL-2 melanoma 106% | EKVX NSCLC 92.8% | SN12C renal 98.3% | UO-31 renal 62.4% | TK-10 renal 89.2% | ACHN renal 95.9% | CAKI-1 renal 80.7% | A498 renal 102% | CCRF-CEM leukemia 100% | MOLT-4 leukemia 97.8%

Cn1cc(-c2csc(-c3cn(C)c4ccccc34)n2)c2cnccc21
inactive: SNB-75 CNS 104% | SNB-19 CNS 52.2% | PC-3 prostate 54.8% | UACC-62 melanoma 61.4% | SK-MEL-2 melanoma 107% | EKVX NSCLC 16.8% | SN12C renal 67.8% | TK-10 renal 66.7% | A498 renal 85.2%
active: HCT-15 colon -35.9% | HT29 colon 4.26% | U251 CNS -48.7% | SK-MEL-5 melanoma -76.2% | LOX IMVI melanoma -87.5% | SK-MEL-28 melanoma -92.9% | UO-31 renal -48.1% | ACHN renal -61.4% | CAKI-1 renal -6.15% | CCRF-CEM leukemia 0.781% | MOLT-4 leukemia 5.42%

Cc1cc(=O)n(C(=S)Nc2ccc(Cl)cc2)c2cc(O)ccc12
inactive: HCT-15 colon 105% | HT29 colon 104% | SNB-75 CNS 86.1% | SNB-19 CNS 102% | U251 CNS 101% | PC-3 prostate 95.6% | SK-MEL-5 melanoma 95.3% | UACC-62 melanoma 100% | LOX IMVI melanoma 99.3% | SK-MEL-28 melanoma 114% | SK-MEL-2 melanoma 104% | EKVX NSCLC 94.7% | SN12C renal 105% | UO-31 renal 72.2% | TK-10 renal 116% | ACHN renal 100% | CAKI-1 renal 85.1% | A498 renal 122% | CCRF-CEM leukemia 110% | MOLT-4 leukemia 102%

O=C(Cc1ccc(/C=C/C(=O)c2ncc[nH]2)cc1)Nc1cc(F)c(F)c(F)c1
inactive: HCT-15 colon 11.9% | HT29 colon 18.1% | SNB-75 CNS 44.8% | SNB-19 CNS 43.4% | PC-3 prostate 48.2% | SK-MEL-5 melanoma 97.7% | UACC-62 melanoma 74.5% | SK-MEL-28 melanoma 103% | SK-MEL-2 melanoma 114% | EKVX NSCLC 92.7% | SN12C renal 56.2% | UO-31 renal 46.7% | TK-10 renal 87.5% | ACHN renal 93.2% | CAKI-1 renal 56.2% | A498 renal 84.8% | CCRF-CEM leukemia 20.3% | MOLT-4 leukemia 26.7%
active: U251 CNS 8.91% | LOX IMVI melanoma -3.1%

COc1cc(C[C@H]2COc3cc(O)cc(O)c3C2=O)ccc1O
inactive: HCT-15 colon 19.9% | HT29 colon 83.8% | SNB-75 CNS 14.1% | SNB-19 CNS 31.5% | U251 CNS 22.3% | PC-3 prostate 29.7% | SK-MEL-5 melanoma 22.4% | UACC-62 melanoma 30.9% | LOX IMVI melanoma 38.6% | SK-MEL-28 melanoma 58.4% | SK-MEL-2 melanoma 13.2% | EKVX NSCLC 74.3% | SN12C renal 40.9% | UO-31 renal 48.8% | TK-10 renal 58.7% | ACHN renal 41.7% | CAKI-1 renal 35.8% | A498 renal 90.4% | CCRF-CEM leukemia 11.4% | MOLT-4 leukemia 29.3%

O=C(Nc1cccnc1Nc1ccc(Cl)cc1)c1cn(Cc2cccc(Oc3ccccc3)c2)nn1
inactive: HCT-15 colon 25.6% | HT29 colon 27.2% | SNB-75 CNS 42.1% | SNB-19 CNS 50.1% | U251 CNS 39.4% | PC-3 prostate 35% | SK-MEL-5 melanoma 12.6% | UACC-62 melanoma 30.6% | LOX IMVI melanoma 31.1% | SK-MEL-28 melanoma 61.7% | SK-MEL-2 melanoma 61.8% | EKVX NSCLC 53.5% | SN12C renal 46.4% | UO-31 renal 31.9% | TK-10 renal 82.4% | ACHN renal 55.2% | CAKI-1 renal 53.6% | A498 renal 26.6% | CCRF-CEM leukemia 39% | MOLT-4 leukemia 28.8%

COC(=O)c1c(C)nc(C)c2c1C(=O)C=C(NCc1ccccc1)C2=O
inactive: HCT-15 colon 73.3% | HT29 colon 92% | SNB-75 CNS 88.9% | SNB-19 CNS 93.2% | U251 CNS 99% | PC-3 prostate 75.6% | SK-MEL-5 melanoma 51.4% | UACC-62 melanoma 65.8% | LOX IMVI melanoma 61.7% | SK-MEL-28 melanoma 108% | SK-MEL-2 melanoma 72.8% | EKVX NSCLC 71.5% | SN12C renal 88.6% | UO-31 renal 74.2% | TK-10 renal 119% | ACHN renal 76% | CAKI-1 renal 81.5% | A498 renal 124% | CCRF-CEM leukemia 89.1% | MOLT-4 leukemia 75.9%

CCN(CC)CCn1c2ccc(OC)cc2c2sc3cc(O)ccc3c(=O)c21
inactive: HCT-15 colon 18.7% | HT29 colon 15.1% | SNB-75 CNS 78.8% | SNB-19 CNS 25.8% | U251 CNS 27.4% | PC-3 prostate 32% | SK-MEL-5 melanoma 76.1% | UACC-62 melanoma 54.8% | SK-MEL-28 melanoma 68.8% | SK-MEL-2 melanoma 61.2% | EKVX NSCLC 47.3% | SN12C renal 23.6% | UO-31 renal 23.9% | TK-10 renal 82.2% | CAKI-1 renal 58.1% | A498 renal 43.8% | CCRF-CEM leukemia 13.9%
active: LOX IMVI melanoma -30.4% | ACHN renal 4.69% | MOLT-4 leukemia 8.27%
